Experimental data from PubChem BioAssay AID1159580 (chemical genetic matrix, 2015).
About 2,000 (36%) of roughly 5,500 compounds were called active. Inconclusive results (about 18%) are left out. Rule as the data show it: active = normalized growth mostly below about 0.91 (no sharp cut-off); inconclusive = no clear call, values can overlap the other calls; inactive = mostly above about 0.92. Some of the results follow.

Assay: chemical genetic growth profiling, strain panel (AID 1159580);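 also: tested at 20 µM; growth read once vehicle control cultures reached saturation at 30 °C; 1 = growth at the plate median or of vehicle wells; lower values mean less growth of the strain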
Details: growth OD

Measured: normalized growth

CN1CCN(C(c2ccccc2)c2ccccc2)CC1
inactive: S. cerevisiae deletion strains, locus YJR075W, strain HOC1, hits give low values 1 | S. cerevisiae deletion strains, locus YKL009W, strain mrt4, hits give low values 0.963 | S. cerevisiae deletion strains, locus YKL068W, hits give low values 0.977 | S. cerevisiae deletion strains, locus YKL085W, strain MDH1 (second series), hits give low values 0.973 | S. cerevisiae deletion strains, locus YKL085W, strain MDH1, hits give low values 0.973 | S. cerevisiae deletion strains, locus YKL160W, strain elf1, hits give low values 0.965 | S. cerevisiae deletion strains, locus YKL190W, strain CNB1, hits give low values 0.974 | S. cerevisiae deletion strains, locus YKR001C, strain vps1, hits give low values 0.974 | S. cerevisiae deletion strains, locus YKR026C, strain gcn3, hits give low values 0.992 | S. cerevisiae deletion strains, locus YKR091W, strain srl3, hits give low values 0.98 | S. cerevisiae deletion strains, locus YLL001W, strain dnm1, hits give low values 0.996 | S. cerevisiae deletion strains, locus YLL026W, hits give low values 0.999 | S. cerevisiae deletion strains, locus YLL041C, strain sdh2, hits give low values 0.971 | S. cerevisiae deletion strains, locus YLR027C, strain aat2, hits give low values 0.985 | S. cerevisiae deletion strains, locus YLR039C, strain RIC1, hits give low values 1 | S. cerevisiae deletion strains, locus YLR058C, strain SHM2, hits give low values 0.999 | S. cerevisiae deletion strains, locus YLR102C, strain apc9, hits give low values 0.967 | S. cerevisiae deletion strains, locus YLR113W, strain HOG1, hits give low values 0.994 | S. cerevisiae deletion strains, locus YLR221C, strain rsa3, hits give low values 1.02 | S. cerevisiae deletion strains, locus YLR258W, strain gsy2, hits give low values 0.978 | S. cerevisiae deletion strains, locus YLR262C, strain YPT6 (second series), hits give low values 1 | S. cerevisiae deletion strains, locus YLR262C, strain YPT6, hits give low values 1.03 | S. cerevisiae deletion strains, locus YLR268W, strain sec22, hits give low values 0.965 | S. cerevisiae deletion strains, locus YLR320W, strain mms22, hits give low values 0.992 | S. cerevisiae deletion strains, locus YLR330W, strain CHS5, hits give low values 0.989 | S. cerevisiae deletion strains, locus YLR342W, strain FKS1 (second series), hits give low values 1.03 | S. cerevisiae deletion strains, locus YLR342W, strain FKS1, hits give low values 0.991 | S. cerevisiae deletion strains, locus YLR357W, strain rsc2, hits give low values 0.948 | S. cerevisiae deletion strains, locus YLR370C, strain arc18, hits give low values 0.989 | S. cerevisiae deletion strains, locus YLR371W, strain rom2, hits give low values 0.974 | S. cerevisiae deletion strains, locus YLR384C, strain iki3, hits give low values 0.965 | S. cerevisiae deletion strains, locus YLR418C, strain cdc73, hits give low values 0.934 | S. cerevisiae deletion strains, locus YML016C, strain PPZ1, hits give low values 1 | S. cerevisiae deletion strains, locus YML032C, strain rad52, hits give low values 0.959 | S. cerevisiae deletion strains, locus YML120C, strain ndi1, hits give low values 0.99 | S. cerevisiae deletion strains, locus YML124C, strain tub3, hits give low values 0.968 | S. cerevisiae deletion strains, locus YMR058W, strain fet3, hits give low values 1.01 | S. cerevisiae deletion strains, locus YMR078C, strain ctf18, hits give low values 0.973 | S. cerevisiae deletion strains, locus YMR125W, strain sto1, hits give low values 0.95 | S. cerevisiae deletion strains, locus YMR129W, hits give low values 0.996 | S. cerevisiae deletion strains, locus YMR205C, strain PFK2, hits give low values 0.963 | S. cerevisiae deletion strains, locus YMR223W, strain ubp8, hits give low values 0.991 | S. cerevisiae deletion strains, locus YMR231W, strain pep5, hits give low values 0.994 | S. cerevisiae deletion strains, locus YMR263W, strain SAP30, hits give low values 0.997 | S. cerevisiae deletion strains, locus YMR307W, strain GAS1, hits give low values 1.02 | S. cerevisiae deletion strains, locus YNL067W, strain RPL9B, hits give low values 0.996 | S. cerevisiae deletion strains, locus YNL071W, strain lat1, hits give low values 0.984 | S. cerevisiae deletion strains, locus YNL128W, strain TEP1, hits give low values 0.991 | S. cerevisiae deletion strains, locus YNL153C, strain GIM3, hits give low values 1 | S. cerevisiae deletion strains, locus YNL183C, strain NPR1, hits give low values 0.937 | S. cerevisiae deletion strains, locus YNL209W, strain ssb2, hits give low values 0.978 | S. cerevisiae deletion strains, locus YNL233W, strain BNI4, hits give low values 1 | S. cerevisiae deletion strains, locus YNL248C, strain rpa49, hits give low values 0.932 | S. cerevisiae deletion strains, locus YNL250W, strain rad50, hits give low values 0.987 | S. cerevisiae deletion strains, locus YNL271C, strain bni1, hits give low values 0.974 | S. cerevisiae deletion strains, locus YNL298W, strain CLA4, hits give low values 0.975 | S. cerevisiae deletion strains, locus YNL307C, strain MCK1, hits give low values 0.962 | S. cerevisiae deletion strains, locus YNL322C, strain KRE1 (second series), hits give low values 0.978 | S. cerevisiae deletion strains, locus YNL322C, strain KRE1, hits give low values 0.991 | S. cerevisiae deletion strains, locus YNR049C, strain mso1, hits give low values 0.99 | S. cerevisiae deletion strains, locus YNR052C, strain pop2, hits give low values 0.953 | S. cerevisiae deletion strains, locus YOL006C, strain TOP1, hits give low values 0.929 | S. cerevisiae deletion strains, locus YOL012C, strain htz1 1.39 | S. cerevisiae deletion strains, locus YOL147C, strain pex11, hits give low values 0.978 | S. cerevisiae deletion strains, locus YOR001W, strain rrp6, hits give low values 0.993 | S. cerevisiae deletion strains, locus YOR061W, strain CKA2, hits give low values 1 | S. cerevisiae deletion strains, locus YOR069W, strain VPS5, hits give low values 0.998 | S. cerevisiae deletion strains, locus YOR070C, strain gyp1, hits give low values 0.979 | S. cerevisiae deletion strains, locus YOR080W, strain dia2, hits give low values 0.986 | S. cerevisiae deletion strains, locus YOR083W, strain WHI5, hits give low values 0.948 | S. cerevisiae deletion strains, locus YOR106W, strain vam3, hits give low values 0.995 | S. cerevisiae deletion strains, locus YOR136W, strain idh2, hits give low values 0.971 | S. cerevisiae deletion strains, locus YOR144C, strain elg1, hits give low values 0.96 | S. cerevisiae deletion strains, locus YOR184W, strain ser1, hits give low values 0.994 | S. cerevisiae deletion strains, locus YOR231W, strain MKK1, hits give low values 0.987 | S. cerevisiae deletion strains, locus YOR265W, strain rbl2, hits give low values 0.98 | S. cerevisiae deletion strains, locus YOR270C, strain vph1, hits give low values 0.914 | S. cerevisiae deletion strains, locus YOR290C, strain snf2, hits give low values 0.974 | S. cerevisiae deletion strains, locus YOR316C, strain cot1, hits give low values 0.958 | S. cerevisiae deletion strains, locus YPL051W, strain arl3, hits give low values 0.979 | S. cerevisiae deletion strains, locus YPL055C, strain LGE1, hits give low values 0.975 | S. cerevisiae deletion strains, locus YPL078C, strain atp4, hits give low values 0.974 | S. cerevisiae deletion strains, locus YPL106C, strain sse1, hits give low values 0.949 | S. cerevisiae deletion strains, locus YPL240C, strain hsp82, hits give low values 1.01 | S. cerevisiae deletion strains, locus YPL241C, strain CIN2, hits give low values 0.994 | S. cerevisiae deletion strains, locus YPL256C, strain CLN2, hits give low values 0.995 | S. cerevisiae deletion strains, locus YPR119W, strain clb2, hits give low values 0.977 | S. cerevisiae deletion strains, locus YPR141C, strain kar3, hits give low values 0.954 | S. cerevisiae deletion strains, locus YPR163C, strain tif3, hits give low values 0.971 | S. cerevisiae deletion strains, locus YPR167C, strain met16, hits give low values 0.958 | S. cerevisiae deletion strains, strain wtn01, hits give low values 0.979 | S. cerevisiae strains, strain wild type, hits give low values 1.01
